Experimental data: PubChem BioAssay (NCATS)
Results filed as inconclusive are left out. Activity calls are given as the source filed them. Unless noted, calls come from the whole dose curve; as a rule, active = well fitted curve in either direction with a large enough effect (not every such curve was filed as active); inconclusive = small, poorly fitted or top-dose-only effect, or another doubt; inactive = flat fitted curve, though single readings scatter.

Legend:
[1] = NFAT Signaling Pathway (AID 444); details: Jurkat NFAT-bla M1, carbachol, beta-lactamase ratio, 5 h; at 7.69 µM (top of the series) unless noted;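 note: carbachol stimulus at about its EC50 of 1 µM final; % is set by controls: 0 for no effect and ±100 for the full control effect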
Method in brief: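 Read-out: CCF4 FRET ratio (460 nm/530 nm) after 1 h RT dye loading, used for %activity and AC50 from titration series. Cells: Jurkat NFAT-β-lactamase/M1 line, treated with compound plus 1 uM carbachol for 5 h, 37 °C.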

[2] = Stat Signaling Pathway (AID 446); details: ME-180 SIE beta-lactamase reporter, IL-6 stimulated, 5 h; at 7.69 µM (top of the series) unless noted;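 note: ME-180 cervical cancer cells given 40 pM IL-6 alongside compound; SIE-controlled beta-lactamase reporter measured as 460/530 nm FRET emission ratio; % is set by controls: 0 for no effect and ±100 for the full control effect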
Method in brief: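 IL-6/STAT signaling read in ME-180 cells via an SIE beta-lactamase reporter. Stimulus was 40 pM IL-6 (its AC50) for 5 hrs, so both activation and inhibition register.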

[3] = target: Glucocorticoid receptor (Homo sapiens) (UniProt P04150); assay: GR-GFP Redistribution (AID 450;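 active = compounds whose dose series gives a full or clear partial fitted curve of increased nuclear translocation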; note: potency is the fitted concentration of half-maximal effect); details: U2OS GR-GFP nuclear translocation, laser cytometry, 2 h
[4] = target: Glucocorticoid receptor (Homo sapiens) (UniProt P04150); assay: GR-EFC Redistribution (AID 451; calls by dose curve; note: potency is the fitted concentration of half-maximal effect); details: CHO-K1 GR-EFC translocation, beta-gal luminescence, 2 h
Method in brief: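 Translocation of GR-ED fusion to nuclear EA restores b-gal, read by luminescence after 1 h room-temperature detection. Engineered CHO-K1 biosensor cells, 1,000/well, exposed 2 h at 37 C to titrations up to 46 uM final.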

[5] = target: Mitogen-activated protein kinase 10 (Mus musculus) (UniProt Q61831); assay: JNK3 AlphaScreen Assay (AID 530);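 note: kinase came from lysate of stimulated human HepG2 cells; signal reports phosphorylation of biotinylated GST-cJun 1-79 at Ser73 with 10 µM ATP; % is set by controls: 0 for no effect and ±100 for the full control effect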
Method in brief: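 Compound titrations were preincubated 15 minutes at room temperature with substrate, antibody and pre-activated JNK3-containing HepG2 lysate. Reactions were started with 10 uM ATP and stopped with EDTA-containing bead buffer for AlphaScreen detection.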

[6] = target: Cytochrome P450 3A4 (Homo sapiens) (UniProt P08684); assay: qHTS Assay for Activators of Cytochrome P450 3A4 (AID 885; active = well fitted curve in the direction sought with a large enough effect; an effect the other way counts as inactive or inconclusive; note: nearly all actives have a fitted effect of over 65% in size)
Method in brief: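 Quantitative HTS format: compounds preincubated with 20nM human CYP3A4 and Luciferin-PPXE substrate at KM, reaction started by NADPH regeneration, stopped after 60 min, luciferase luminescence read 20 min later.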

[7] = target: Cytochrome P450 2D6 (Homo sapiens) (UniProt P10635); assay: qHTS Assay for Inhibitors and Substrates of Cytochrome P450 2D6 (AID 891; active = well fitted curve in the direction sought with a large enough effect; an effect the other way counts as inactive or inconclusive; note: potency is the fitted concentration of half-maximal effect; nearly all actives have a fitted effect of over 60% in size)
Method in brief: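 Human CYP2D6 (5 nM) with 30 uM Luciferin-ME EGE (at Km) in 100 mM KPO4, compound preincubated 10 min, then NADPH regeneration system for 60 min at room temperature. Luciferin read by luminescence; normalized to 1.43 uM quinidine.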

[8] = target: Cytochrome P450 1A2 (Homo sapiens) (UniProt P05177); assay: p450-cyp1a2 (AID 410; calls by dose curve; note: potency is the fitted concentration of half-maximal effect;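 for activity change, negative = inhibition: -100% = full effect of reference inhibitor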)
Method in brief: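 Luminescent readout of luciferin formed from Luciferin-ME by human CYP1A2; data normalized against complete inhibition by 57 uM furafylline. Enzyme 20nM, substrate 100uM at Km, 100mM KPO4 buffer, 60 min reaction at room temperature.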

[9] = target: 3',5'-cyclic-AMP phosphodiesterase 4B (Homo sapiens) (UniProt Q07343); assay: qHTS Assay for Inhibitors of PDE-IV (AID 607; active = well fitted activation curve with a large enough effect in the main read-out, with a control signal flat, not every such curve was filed as active; note: % of control where 0% means no effect)
Method in brief: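 Live HEK293 cells with a modified cyclic nucleotide-gated (CNG) channel report intracellular cAMP via membrane-potential dye fluorescence (ex 535/em 590 nm). Endogenous PDE-IV was targeted. Compounds were tested at up to 22.9 uM final; RO 20-1724 100 uM served as control.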

[10] = AP1 Signaling Pathway (AID 357); details: ME-180 (cervical carcinoma) AP-1-bla reporter, EGF-induced, beta-lactamase ratio, 5 h; at 7.69 µM (top of the series) unless noted;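 note: ME-180 reporter cells stimulated with EGF at its EC50 level; % is set by controls: 0 for no effect and ±100 for the full control effect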
Method in brief: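 First, ME-180 AP-1-bla cells were cultured overnight at 37 °C in low-serum Opti-MEM. Next, titrated compounds with EC50 EGF were incubated 5 hours. Finally, CCF4 was added for 2.5 hours and the 460/530 nm ratio recorded.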

[11] = target: Guanine nucleotide-binding protein G(i) subunit alpha-1 (Homo sapiens) (UniProt P63096); assay: qHTS Assay for Inhibitors of RGS12 GoLoco Motif Activity (Green Fluorophore) (AID 879; active = well fitted curve in the direction sought with a large enough effect; an effect the other way counts as inactive or inconclusive;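 note: 0% = labeled peptide with Gαi1 and full inhibition = labeled peptide alone without protein; negative values mean loss of peptide binding seen as reduced polarization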)
Method in brief: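 Fluorescence polarization assay: 50 nM Gαi1 with 10 nM FITC-labeled RGS12 GoLoco peptide in 10 mM Tris pH 7.5, 150 mM NaCl, 0.1 mM GDP, 0.05% NP40, 10 min at room temperature with compound.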

[12] = target: Pyruvate kinase (Leishmania mexicana) (UniProt Q27686); assay: qHTS Validation Assay for Inhibitors of Leishmania Mexicana Pyruvate Kinase (AID 945; active = well fitted curve in the direction sought with a large enough effect; an effect the other way counts as inactive or inconclusive;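 note: 0% = DMSO only neutral control wells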)
Method in brief: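 The enzyme is a highly purified E451W mutant of LmPYK used at 0.2 nM. It converts 0.5 mM PEP and 0.1 mM ADP over 1 h at room temperature; product ATP is quantified by luciferase luminescence relative to DMSO controls.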

[13] = target: Pyruvate kinase PKM (Homo sapiens) (UniProt P14618); assay: qHTS Assay for Activators of Human Muscle Pyruvate Kinase (AID 954; active = well fitted curve in the direction sought with a large enough effect, not every such curve was filed as active;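 note: 0% = uninhibited enzyme and -100% = no enzyme or full thiadiazolimine inhibition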)
Method in brief: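 Enzyme was run at intermediate activity so both inhibitors and activators could be detected. ATP formed from ADP and PEP by 0.1 nM human PKM2 during a 1 h room-temperature incubation was quantified by coupled luciferase luminescence.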

[14] = target: alpha-glucosidase (Oryza sativa, rice) (UniProt Q653V4); assay: Counterscreen for Glucocerebrosidase Inhibitors: qHTS Assay for Rice alpha-Glucosidase at pH 5.0 (AID 997; active = well fitted curve in the direction sought with a large enough effect; an effect the other way counts as inactive or inconclusive;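 note: 0% = full activity with enzyme and -100% = basal without enzyme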)
Method in brief: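 Rice alpha-glucosidase (4 nM final) with 400 uM 4-methylumbelliferyl-alpha-D-glucopyranoside in citrate buffer pH 5.0, 20 min at room temperature, stopped at pH 10; fluorescence 365/440 nm, compounds 0.7 nM–77 uM, AC50 from Hill fits.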

Chain of Cytochrome P450 1A2 (Homo sapiens) (P05177 whole entry, looked up): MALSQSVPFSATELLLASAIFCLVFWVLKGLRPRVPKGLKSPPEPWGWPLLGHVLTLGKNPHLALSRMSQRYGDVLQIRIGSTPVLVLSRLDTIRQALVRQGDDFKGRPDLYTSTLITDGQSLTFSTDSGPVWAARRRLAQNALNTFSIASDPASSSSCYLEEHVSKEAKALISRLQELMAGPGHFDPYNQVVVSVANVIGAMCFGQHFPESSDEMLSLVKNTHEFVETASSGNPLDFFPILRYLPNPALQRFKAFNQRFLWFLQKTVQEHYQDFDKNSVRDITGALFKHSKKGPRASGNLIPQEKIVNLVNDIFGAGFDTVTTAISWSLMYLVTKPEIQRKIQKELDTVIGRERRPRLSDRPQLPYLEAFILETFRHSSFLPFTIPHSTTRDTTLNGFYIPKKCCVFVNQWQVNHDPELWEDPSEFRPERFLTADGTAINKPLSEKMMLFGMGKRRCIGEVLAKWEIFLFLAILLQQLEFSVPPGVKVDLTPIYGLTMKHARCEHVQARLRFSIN
Chain of Cytochrome P450 3A4 (Homo sapiens) (P08684 whole entry, looked up): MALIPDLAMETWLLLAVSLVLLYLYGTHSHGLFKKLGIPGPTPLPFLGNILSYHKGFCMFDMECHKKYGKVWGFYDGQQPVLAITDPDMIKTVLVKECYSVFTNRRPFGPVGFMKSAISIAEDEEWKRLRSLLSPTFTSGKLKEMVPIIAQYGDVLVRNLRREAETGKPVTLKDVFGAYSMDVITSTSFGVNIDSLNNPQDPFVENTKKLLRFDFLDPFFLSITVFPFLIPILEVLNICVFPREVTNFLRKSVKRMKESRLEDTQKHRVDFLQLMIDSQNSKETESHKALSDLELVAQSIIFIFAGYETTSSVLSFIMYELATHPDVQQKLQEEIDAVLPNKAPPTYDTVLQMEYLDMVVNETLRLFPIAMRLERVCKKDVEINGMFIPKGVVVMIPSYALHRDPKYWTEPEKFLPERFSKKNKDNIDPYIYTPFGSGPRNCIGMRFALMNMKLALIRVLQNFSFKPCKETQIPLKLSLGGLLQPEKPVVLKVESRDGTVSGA
Chain of 3',5'-cyclic-AMP phosphodiesterase 4B (Homo sapiens) (Q07343 whole entry, looked up): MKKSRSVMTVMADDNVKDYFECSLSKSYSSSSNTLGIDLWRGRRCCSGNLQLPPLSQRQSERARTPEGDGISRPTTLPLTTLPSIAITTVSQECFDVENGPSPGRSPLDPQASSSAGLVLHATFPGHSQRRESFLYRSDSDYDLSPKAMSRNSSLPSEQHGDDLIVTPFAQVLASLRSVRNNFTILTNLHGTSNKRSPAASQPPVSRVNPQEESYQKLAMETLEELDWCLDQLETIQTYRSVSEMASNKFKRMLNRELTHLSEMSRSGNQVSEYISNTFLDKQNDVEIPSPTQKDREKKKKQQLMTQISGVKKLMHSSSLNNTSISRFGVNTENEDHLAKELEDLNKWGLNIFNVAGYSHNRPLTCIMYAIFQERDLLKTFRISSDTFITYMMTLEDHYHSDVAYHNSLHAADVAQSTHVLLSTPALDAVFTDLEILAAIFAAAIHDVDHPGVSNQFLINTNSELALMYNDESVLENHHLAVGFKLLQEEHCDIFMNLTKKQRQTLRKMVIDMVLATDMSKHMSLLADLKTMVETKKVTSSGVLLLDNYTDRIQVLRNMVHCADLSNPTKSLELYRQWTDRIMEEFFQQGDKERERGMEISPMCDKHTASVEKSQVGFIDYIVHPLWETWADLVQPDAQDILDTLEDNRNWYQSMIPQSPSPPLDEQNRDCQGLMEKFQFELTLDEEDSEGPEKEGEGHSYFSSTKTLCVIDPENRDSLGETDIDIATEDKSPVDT
Chain of Glucocorticoid receptor (Homo sapiens) (P04150 whole entry, looked up, the tested form may be a part): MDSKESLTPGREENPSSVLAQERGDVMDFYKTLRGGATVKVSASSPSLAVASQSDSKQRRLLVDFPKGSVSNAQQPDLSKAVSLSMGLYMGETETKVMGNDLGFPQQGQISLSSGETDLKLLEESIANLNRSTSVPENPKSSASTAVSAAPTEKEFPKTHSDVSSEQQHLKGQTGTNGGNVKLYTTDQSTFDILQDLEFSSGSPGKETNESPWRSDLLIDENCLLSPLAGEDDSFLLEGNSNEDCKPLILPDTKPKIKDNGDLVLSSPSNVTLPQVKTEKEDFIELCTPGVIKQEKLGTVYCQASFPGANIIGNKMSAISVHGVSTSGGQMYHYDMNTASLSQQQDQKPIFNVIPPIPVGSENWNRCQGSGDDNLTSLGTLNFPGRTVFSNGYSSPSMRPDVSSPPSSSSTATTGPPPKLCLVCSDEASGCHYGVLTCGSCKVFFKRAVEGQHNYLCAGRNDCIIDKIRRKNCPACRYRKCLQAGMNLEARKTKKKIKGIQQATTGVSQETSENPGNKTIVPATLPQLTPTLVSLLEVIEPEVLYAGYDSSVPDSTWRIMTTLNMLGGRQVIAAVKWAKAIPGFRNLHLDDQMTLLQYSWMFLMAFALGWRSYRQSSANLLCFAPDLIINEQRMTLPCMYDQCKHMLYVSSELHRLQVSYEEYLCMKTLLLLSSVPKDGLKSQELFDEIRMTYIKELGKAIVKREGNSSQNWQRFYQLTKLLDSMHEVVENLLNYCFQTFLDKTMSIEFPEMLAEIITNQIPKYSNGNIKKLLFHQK
Chain of Cytochrome P450 2D6 (Homo sapiens) (P10635 whole entry, looked up): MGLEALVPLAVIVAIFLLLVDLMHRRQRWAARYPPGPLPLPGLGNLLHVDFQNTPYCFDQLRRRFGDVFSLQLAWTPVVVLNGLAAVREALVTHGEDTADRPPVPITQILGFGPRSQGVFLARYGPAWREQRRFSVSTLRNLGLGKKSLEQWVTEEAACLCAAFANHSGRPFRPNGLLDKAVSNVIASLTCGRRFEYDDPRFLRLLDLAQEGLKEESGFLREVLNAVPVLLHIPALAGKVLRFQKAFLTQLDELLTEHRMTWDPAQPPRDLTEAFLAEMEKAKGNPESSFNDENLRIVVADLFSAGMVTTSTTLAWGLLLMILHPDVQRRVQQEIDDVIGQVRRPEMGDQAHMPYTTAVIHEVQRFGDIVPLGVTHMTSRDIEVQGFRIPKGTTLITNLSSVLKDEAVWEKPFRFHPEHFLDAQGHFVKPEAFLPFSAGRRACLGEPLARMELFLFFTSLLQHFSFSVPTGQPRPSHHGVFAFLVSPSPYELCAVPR
Chain of Pyruvate kinase PKM (Homo sapiens) (P14618 whole entry, looked up): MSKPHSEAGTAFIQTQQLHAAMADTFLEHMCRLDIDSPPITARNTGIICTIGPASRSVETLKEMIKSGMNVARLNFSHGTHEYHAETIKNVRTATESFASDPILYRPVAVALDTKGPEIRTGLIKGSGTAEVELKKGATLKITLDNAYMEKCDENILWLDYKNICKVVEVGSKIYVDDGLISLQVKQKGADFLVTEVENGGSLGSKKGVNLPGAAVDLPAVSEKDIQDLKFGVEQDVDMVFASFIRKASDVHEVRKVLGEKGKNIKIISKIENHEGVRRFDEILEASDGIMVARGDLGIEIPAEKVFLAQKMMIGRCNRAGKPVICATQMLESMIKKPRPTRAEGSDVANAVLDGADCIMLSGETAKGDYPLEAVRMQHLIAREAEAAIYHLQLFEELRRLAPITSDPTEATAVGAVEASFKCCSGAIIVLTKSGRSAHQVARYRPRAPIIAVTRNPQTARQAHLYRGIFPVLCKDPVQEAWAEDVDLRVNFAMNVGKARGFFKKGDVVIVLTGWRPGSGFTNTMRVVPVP
Chain of Guanine nucleotide-binding protein G(i) subunit alpha-1 (Homo sapiens) (P63096 whole entry, looked up): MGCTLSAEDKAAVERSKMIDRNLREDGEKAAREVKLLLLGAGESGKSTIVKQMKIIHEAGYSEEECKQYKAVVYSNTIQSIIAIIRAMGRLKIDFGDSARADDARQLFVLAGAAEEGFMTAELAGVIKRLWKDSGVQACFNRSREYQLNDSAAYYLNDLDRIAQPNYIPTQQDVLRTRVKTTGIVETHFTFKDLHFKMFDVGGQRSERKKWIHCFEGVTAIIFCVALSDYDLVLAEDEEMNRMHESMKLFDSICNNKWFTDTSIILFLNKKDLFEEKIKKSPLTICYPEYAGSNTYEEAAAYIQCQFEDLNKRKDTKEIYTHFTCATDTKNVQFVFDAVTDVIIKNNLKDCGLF
Chain of Pyruvate kinase (Leishmania mexicana) (Q27686 2-499 E452W): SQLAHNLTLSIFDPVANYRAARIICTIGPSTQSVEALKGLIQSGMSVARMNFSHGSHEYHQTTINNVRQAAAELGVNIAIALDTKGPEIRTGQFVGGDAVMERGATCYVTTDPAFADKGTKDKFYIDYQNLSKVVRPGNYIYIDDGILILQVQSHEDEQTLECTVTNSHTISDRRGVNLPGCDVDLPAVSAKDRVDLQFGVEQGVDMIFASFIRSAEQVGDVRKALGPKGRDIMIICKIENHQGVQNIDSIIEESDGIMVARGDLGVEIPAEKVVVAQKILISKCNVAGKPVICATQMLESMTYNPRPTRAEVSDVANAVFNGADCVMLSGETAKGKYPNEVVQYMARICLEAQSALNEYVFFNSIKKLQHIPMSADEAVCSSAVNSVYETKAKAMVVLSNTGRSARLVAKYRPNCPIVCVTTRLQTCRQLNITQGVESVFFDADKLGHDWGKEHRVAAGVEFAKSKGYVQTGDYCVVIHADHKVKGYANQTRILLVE

CCNc1ncc2nc(CCc3ccccc3)c(=O)n(-c3ccc(OC)cc3)c2n1
inactive: activity change, negative = inhibition [1] -12.3% | activity, negative = inhibition [2] -3.89% | Potency [3] > 9.22 µM | Potency [4] > 46 µM | Potency [5] | Potency [6]
active: Potency [7] 0.251 µM

COc1cccc(Nc2ncc3nc(CCc4ccccc4)c(=O)n(C[C@H]4CCCO4)c3n2)c1
inactive: activity change, negative = inhibition [1] -6.15% | activity, negative = inhibition [2] -12.8% | Potency [3] > 9.22 µM | Potency [4] > 46 µM | Potency [5]

Nc1ccc(N=Nc2ccc(-c3ccc(O)cc3)cc2)c2ccc(S(=O)(=O)O)cc12
inactive: activity change, negative = inhibition [8] -17.8% [at 2.29 µM] | Potency [3] > 46 µM | Potency [4] > 9.22 µM | Potency [9]

O=[N+]([O-])c1ccc(S(=O)(=O)Cc2ccccc2)c([N+](=O)[O-])c1
active: activity change, negative = inhibition [1] -88.3%
inactive: Potency [4] > 9.22 µM | Potency [5]

OC[C@H](S)CS
inactive: activity, negative = inhibition [2] 5.31% | Potency [3] > 46 µM | Potency [4] > 9.22 µM | Potency [5] | Potency [9]

N#CCCn1c(=O)c(-c2cccs2)nc2cnc(Oc3cccc(Cl)c3)nc21
inactive: Potency [3] > 9.22 µM | Potency [4] > 46 µM | Potency [5] | Potency [6]
active: Potency [8] 3.16 µM

O=c1c(-c2ccccc2)nc2cnc(N3CCNCC3)nc2n1Cc1ccc(F)cc1
inactive: Potency [3] > 9.22 µM | Potency [4] > 46 µM | Potency [9] | Potency [6]
active: Potency [8] 20 µM

OCCN[C@@H]1c2cc(Cl)ccc2-c2c(Cl)cc(Cl)cc21
inactive: activity change, negative = inhibition [1] -8.6% | activity, negative = inhibition [2] 4.1% | Potency [3] > 46 µM | Potency [4] > 9.22 µM | Potency [5] | Potency [9]

NS(=O)(=O)c1ccc(N=Nc2cc3ccccc3c(C(=O)O)c2O)cc1
active: Potency [8] 1 µM
inactive: Potency [3] > 46 µM | Potency [4] > 9.22 µM | Potency [9] | Potency [6]

Cc1noc(C)c1C(=O)N1CCC[C@@]2(CCN(c3cccc(-c4ccccc4)c3)C2)C1
inactive: activity change, negative = inhibition [1] -20.7% | activity, negative = inhibition [2] -22.2% | Potency [4] > 46 µM | Potency [5] | Potency [9]

Oc1ccc([C@@H]2CNCCc3c2cc(O)c(O)c3Cl)cc1
active: Potency [7] 3.16 µM
inactive: activity change, negative = inhibition [10] -5.37% [at 38 µM] | Potency [8] | activity change, negative = inhibition [1] 1.42% [at 38 µM] | activity, negative = inhibition [2] 18.7% [at 38 µM] | Potency [3] > 46 µM | Potency [4] > 46 µM | Potency [5] | Potency [9] | outcome [11] | Potency [6] | outcome [12] | outcome [13] | Potency [14]
